Source: PubChem BioAssay

experiment: sensitizers of A549 cells to miR-34 induction, primary screen, imaging, A549 dox-inducible miR-34, nuclei and caspase counts (AID 1347080); settings: A549 miR-34 inducible, Hoechst nuclei count, 48 h; measured here: total cells with miR-34 induction; stronger effect = lower value; also: test concentration not given here

With `CCCCC[C@H](O)C/C=C1/C(=O)C[C@H](O)[C@@H]1C/C=C\CCCC(=O)O` as the compound, how does the cell count read?
Its cell count is 5280.

For `CCCCC/C=C\C=C1\C(=O)CC[C@@H]1C/C=C\CCCC(=O)O`, which cell count is on record?
Its cell count is 5640.

Which cell count does the source give for `COc1ccc(C2=N[C@@H](c3ccc(Cl)cc3)[C@@H](c3ccc(Cl)cc3)N2C(=O)N2CCNC(=O)C2)c(OC(C)C)c1` here?
Its cell count is 4290.

With `COC(=O)C1=CC[C@@]23CC[C@@H]([C@@](C)(/C=C/C=C(\C)C(=O)O)OC2=O)[C@@]3(OC(C)=O)CC1` as the compound, how does the cell count read?
The cell count was 2140.

Which cell count does the source give for `O=C(O)COc1ccc(C(=O)c2cccs2)c(Cl)c1Cl` here?
Its cell count is 5800.

With `COc1ccc2c(c1)c(CC(=O)NCCc1ccccc1)c(C)n2C(=O)c1ccc(Cl)cc1` as the compound, how does the cell count read?
The cell count was 6040.

Which cell count does the source give for `CC(C)OC(=O)CCC/C=C\C[C@@H]1[C@@H](/C=C/C(=O)COc2cccc(C(F)(F)F)c2)[C@H](O)C[C@@H]1O` here?
The cell count was 6150.

With `CCCCC[C@@H](O)/C=C/[C@H]1C(=O)C[C@H](O)[C@@H]1C/C=C\CCCC(=O)O` as the compound, how does the cell count read?
Its cell count is 6010.

Which cell count does the source give for `CCCCCCCCCCCCCCCC(=O)N[C@H]1CCOC1=O` here?
The cell count was 5590.

With `COC(=O)CCCCCC[C@@H]1[C@@H](CCC(O)C#Cc2ccccc2F)[C@H](O)C[C@@H]1O` (stereo partly drawn) as the compound, how does the cell count read?
The cell count was 5830.

Which cell count does the source give for `CCCCCCCCCCCCCCCC(=O)NC(CO)CO` here?
Its cell count is 5260.

For `COc1ccc(/C=C/c2cc(O)cc(O)c2)cc1O`, which cell count is on record?
Its cell count is 5710.

Which cell count does the source give for `C=C1C(=O)O[C@H](CCCCCCCC)[C@H]1C(=O)O` here?
The cell count was 6150.

Which cell count does the source give for `CCCCC[C@H](O)/C=C/[C@@H]1[C@H]2C/C=C\CCCC(=O)O[C@H]2C[C@H]1O` here?
The cell count was 5860.

Which cell count does the source give for `CCCCC[C@H](O)/C=C/[C@H]1CC[C@@H](O)[C@@H]1C/C=C\CCCC(=O)O` here?
Its cell count is 5950.

For `CCCCC[C@H](O)/C=C/[C@@H]1[C@H](CCCCCCC(=O)O)[C@@H](O)C[C@H]1O`, which cell count is on record?
Its cell count is 6250.

For `CC/C=C\C/C=C\C/C=C\C/C=C\CCCCCCC(=O)OCC`, which cell count is on record?
The cell count was 5560.

For `CCCCCCCCCCCCCC(=O)O`, which cell count is on record?
Its cell count is 6710.

For `CCCCCC(=O)/C=C/[C@@H]1[C@H](C/C=C\CCCC(=O)O)[C@H](O)C[C@H]1O`, which cell count is on record?
Its cell count is 5630.

Which cell count does the source give for `COc1ccc(C[C@H](N)C(=O)N[C@H]2[C@@H](O)[C@H](n3cnc4c(N(C)C)ncnc43)O[C@@H]2O)cc1` here?
Its cell count is 1130.

For `CCCCCCCCCCCCCCCCC/C=C\C(=O)O`, which cell count is on record?
Its cell count is 5170.

Which cell count does the source give for `CCCCC[C@H](O)/C=C/[C@H]1[C@H](O)CC(=O)[C@H]1C/C=C\CCCC(=O)OC(C)C` here?
The cell count was 5550.

For `CCCCC/C=C\C/C=C\C/C=C\C/C=C\CCCC(=O)SCC(O)CO` (stereo not drawn), which cell count is on record?
Its cell count is 5460.

With `CS(=O)(=O)NC(=O)CCC/C=C\C[C@H]1C(=O)C[C@@H](O)[C@@H]1/C=C/[C@@H](O)COc1ccccc1` as the compound, how does the cell count read?
Its cell count is 5660.

Which cell count does the source give for `O=C(CCc1ccc(O)c(O)c1)N[C@@H](CC(=O)OCc1ccccc1)C(=O)OCc1ccccc1` here?
The cell count was 6350.

Which cell count does the source give for `CCCCC[C@](C)(O)/C=C/[C@@H]1[C@@H](C/C=C\CCCC(=O)OC)[C@@H](O)C[C@H]1O` here?
The cell count was 6340.

For `CCCCCCCCCCCCCCCCCC(=O)NCCO`, which cell count is on record?
Its cell count is 6030.

With `CCCCC(C)(C)[C@H](O)/C=C/[C@H]1CCC(=O)[C@@H]1C/C=C\CCCC(=O)O` as the compound, how does the cell count read?
The cell count was 6270.

For `CC(C)OC(=O)CCC/C=C\C[C@@H]1[C@@H](/C=C/[C@H](O)CCc2ccccc2)[C@H](O)C[C@@H]1O`, which cell count is on record?
Its cell count is 6060.

For `COC(=O)CCC[C@H](O)[C@H](O)CO`, which cell count is on record?
Its cell count is 5290.

For `CCCCCCCC/C=C\CCCCCCCCCCCC(=O)O`, which cell count is on record?
Its cell count is 6030.

For `O=C(O)/C=C/CCCCCCCCC(=O)O`, which cell count is on record?
Its cell count is 5830.

For `CCCCCCCCCCCCCCCCCCCCCCC(=O)OCC`, which cell count is on record?
The cell count was 4740.

For `CCCCC[C@H](O)/C=C/[C@@H]1[C@H]2C/C(=C\CCCC(=O)O)C[C@H]2C[C@H]1O`, which cell count is on record?
Its cell count is 6140.

Which cell count does the source give for `COc1c(O)c2c(=O)cc(OC)c3c4c(OC)cc(=O)c5c(O)c(OC)c(C[C@@H](C)OC(=O)c6ccccc6)c(c(c1C[C@@H](C)OC(=O)Oc1ccc(O)cc1)c23)c54` here?
The cell count was 2210.

Which cell count does the source give for `CCCCCCCC/C=C\CCCCCCCC(=O)Nc1c(C(C)C)cccc1C(C)C` here?
The cell count was 5690.

For `CCCCN=C(N)NO`, which cell count is on record?
Its cell count is 6280.

Which cell count does the source give for `C=CCN(C)CCCCCCOc1ccc(C(=O)c2ccc(Br)cc2)c(F)c1` here?
The cell count was 5700.

For `CC(CN1CCC(n2c(=O)[nH]c3cc(Cl)ccc32)CC1)NC(=O)c1ccc2ccccc2c1` (stereo not drawn), which cell count is on record?
The cell count was 5810.

same assay, conditions: A549 miR-34 inducible, Hoechst nuclei count, 48 h; measured here: total cells without miR-34 induction

With `CCCCC[C@H](O)C/C=C1/C(=O)C[C@H](O)[C@@H]1C/C=C\CCCC(=O)O` as the compound, how does the cell count read?
Its cell count is 5650.

With `CCCCC/C=C\C=C1\C(=O)CC[C@@H]1C/C=C\CCCC(=O)O` as the compound, how does the cell count read?
Its cell count is 6000.

Which cell count does the source give for `COc1ccc(C2=N[C@@H](c3ccc(Cl)cc3)[C@@H](c3ccc(Cl)cc3)N2C(=O)N2CCNC(=O)C2)c(OC(C)C)c1` here?
Its cell count is 3920.

For `COC(=O)C1=CC[C@@]23CC[C@@H]([C@@](C)(/C=C/C=C(\C)C(=O)O)OC2=O)[C@@]3(OC(C)=O)CC1`, which cell count is on record?
Its cell count is 1860.

Which cell count does the source give for `O=C(O)COc1ccc(C(=O)c2cccs2)c(Cl)c1Cl` here?
The cell count was 6010.

Which cell count does the source give for `COc1ccc2c(c1)c(CC(=O)NCCc1ccccc1)c(C)n2C(=O)c1ccc(Cl)cc1` here?
The cell count was 5920.

For `CC(C)OC(=O)CCC/C=C\C[C@@H]1[C@@H](/C=C/C(=O)COc2cccc(C(F)(F)F)c2)[C@H](O)C[C@@H]1O`, which cell count is on record?
The cell count was 6280.

With `CCCCC[C@@H](O)/C=C/[C@H]1C(=O)C[C@H](O)[C@@H]1C/C=C\CCCC(=O)O` as the compound, how does the cell count read?
Its cell count is 6040.

For `CCCCCCCCCCCCCCCC(=O)N[C@H]1CCOC1=O`, which cell count is on record?
The cell count was 5590.

For `COC(=O)CCCCCC[C@@H]1[C@@H](CCC(O)C#Cc2ccccc2F)[C@H](O)C[C@@H]1O` (stereo partly drawn), which cell count is on record?
Its cell count is 5780.

For `CCCCCCCCCCCCCCCC(=O)NC(CO)CO`, which cell count is on record?
Its cell count is 5440.

Which cell count does the source give for `COc1ccc(/C=C/c2cc(O)cc(O)c2)cc1O` here?
The cell count was 6250.

For `C=C1C(=O)O[C@H](CCCCCCCC)[C@H]1C(=O)O`, which cell count is on record?
Its cell count is 5890.

For `CCCCC[C@H](O)/C=C/[C@@H]1[C@H]2C/C=C\CCCC(=O)O[C@H]2C[C@H]1O`, which cell count is on record?
The cell count was 5990.

Which cell count does the source give for `CCCCC[C@H](O)/C=C/[C@H]1CC[C@@H](O)[C@@H]1C/C=C\CCCC(=O)O` here?
Its cell count is 6110.

For `CCCCC[C@H](O)/C=C/[C@@H]1[C@H](CCCCCCC(=O)O)[C@@H](O)C[C@H]1O`, which cell count is on record?
Its cell count is 6530.

With `CC/C=C\C/C=C\C/C=C\C/C=C\CCCCCCC(=O)OCC` as the compound, how does the cell count read?
Its cell count is 6480.

For `CCCCCCCCCCCCCC(=O)O`, which cell count is on record?
The cell count was 6460.

For `CCCCCC(=O)/C=C/[C@@H]1[C@H](C/C=C\CCCC(=O)O)[C@H](O)C[C@H]1O`, which cell count is on record?
The cell count was 5690.

For `COc1ccc(C[C@H](N)C(=O)N[C@H]2[C@@H](O)[C@H](n3cnc4c(N(C)C)ncnc43)O[C@@H]2O)cc1`, which cell count is on record?
Its cell count is 1270.

With `CCCCCCCCCCCCCCCCC/C=C\C(=O)O` as the compound, how does the cell count read?
Its cell count is 5930.

With `CCCCC[C@H](O)/C=C/[C@H]1[C@H](O)CC(=O)[C@H]1C/C=C\CCCC(=O)OC(C)C` as the compound, how does the cell count read?
Its cell count is 5820.

Which cell count does the source give for `CCCCC/C=C\C/C=C\C/C=C\C/C=C\CCCC(=O)SCC(O)CO` (stereo not drawn) here?
The cell count was 5540.

With `CS(=O)(=O)NC(=O)CCC/C=C\C[C@H]1C(=O)C[C@@H](O)[C@@H]1/C=C/[C@@H](O)COc1ccccc1` as the compound, how does the cell count read?
Its cell count is 6300.

For `O=C(CCc1ccc(O)c(O)c1)N[C@@H](CC(=O)OCc1ccccc1)C(=O)OCc1ccccc1`, which cell count is on record?
Its cell count is 6270.

For `CCCCC[C@](C)(O)/C=C/[C@@H]1[C@@H](C/C=C\CCCC(=O)OC)[C@@H](O)C[C@H]1O`, which cell count is on record?
The cell count was 6490.

With `CCCCCCCCCCCCCCCCCC(=O)NCCO` as the compound, how does the cell count read?
Its cell count is 6120.

For `CCCCC(C)(C)[C@H](O)/C=C/[C@H]1CCC(=O)[C@@H]1C/C=C\CCCC(=O)O`, which cell count is on record?
The cell count was 6450.

Which cell count does the source give for `CC(C)OC(=O)CCC/C=C\C[C@@H]1[C@@H](/C=C/[C@H](O)CCc2ccccc2)[C@H](O)C[C@@H]1O` here?
Its cell count is 6410.

For `COC(=O)CCC[C@H](O)[C@H](O)CO`, which cell count is on record?
The cell count was 5040.

For `CCCCCCCC/C=C\CCCCCCCCCCCC(=O)O`, which cell count is on record?
The cell count was 5990.

Which cell count does the source give for `O=C(O)/C=C/CCCCCCCCC(=O)O` here?
The cell count was 5890.

With `CCCCCCCCCCCCCCCCCCCCCCC(=O)OCC` as the compound, how does the cell count read?
The cell count was 5220.

With `CCCCC[C@H](O)/C=C/[C@@H]1[C@H]2C/C(=C\CCCC(=O)O)C[C@H]2C[C@H]1O` as the compound, how does the cell count read?
Its cell count is 6660.

Which cell count does the source give for `COc1c(O)c2c(=O)cc(OC)c3c4c(OC)cc(=O)c5c(O)c(OC)c(C[C@@H](C)OC(=O)c6ccccc6)c(c(c1C[C@@H](C)OC(=O)Oc1ccc(O)cc1)c23)c54` here?
Its cell count is 2300.

Which cell count does the source give for `CCCCCCCC/C=C\CCCCCCCC(=O)Nc1c(C(C)C)cccc1C(C)C` here?
The cell count was 5700.

For `CCCCN=C(N)NO`, which cell count is on record?
The cell count was 5930.

With `C=CCN(C)CCCCCCOc1ccc(C(=O)c2ccc(Br)cc2)c(F)c1` as the compound, how does the cell count read?
The cell count was 5660.

With `CC(CN1CCC(n2c(=O)[nH]c3cc(Cl)ccc32)CC1)NC(=O)c1ccc2ccccc2c1` (stereo not drawn) as the compound, how does the cell count read?
Its cell count is 5380.
